These results are taken from PubChem BioAssay (NCATS).

Results filed as inconclusive are left out. Values without a mark were called inactive. Calls of active or inactive are those of the source. Calls come from the whole dose curve; as a rule, active = well fitted inhibition curve with a large enough effect; inconclusive = small, poorly fitted or top-dose-only effect; inactive = no such curve, though single readings can be large or run the other way. Bridge positions count the residues as written; N and C are the ends. Square brackets hold non-standard residues; d marks the D form. Side chains are listed from the residue outwards. Peptide text beside a SMILES is read from it. * marks the point of attachment. Phg(4-OMe) = COc1ccc([C@H](N)C(=O)O)cc1; d(aIle) = CC[C@H](C)[C@@H](N)C(=O)O; d(aThr) = C[C@@H](O)[C@@H](N)C(=O)O; NMeF = CN[C@@H](Cc1ccccc1)C(=O)O; Isobutyryl = CC(C)C(=O)*
% is set by controls: 0 for no effect and ±100 for the full control effect; potency is the fitted concentration of half-maximal effect.

The subject of the experiment is Zika virus NS2B-NS3 protease (linked construct). Briefly: Primary screen NINDS Rhodamine qHTS for Zika virus inhibitors (AID 1347160). Note: nearly all actives have a fitted effect of over 55% in size. As to conditions: purified NS2B-NS3 protease, Rhodamine110 substrate fluorescence; series mostly up to 112 µM; activity change, negative = inhibition: at the top concentration. The procedure, abridged: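 Rhodamine110-peptide cleavage (1.5 µM substrate) by 25 nM linked NS2B-NS3 enzyme at pH 8.0 (Tris, Tween 20), after 15 min RT preincubation with compounds; 15-min fluorescence change normalized to controls and Hill-fitted.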
Background: qHTS replaces the single test concentration by a dilution series.
`CC(C)=CCC[C@]12c3cc4c(cc3CC[C@@]1(C)[C@H](C)CC[C@@H]2O)[nH]c1ccccc14`: the Potency is 24.7 µM (active).

For `C/C=C/C1C=CC2CC(C)CC(C)C2C1C(=O)CC(=O)NC(CO)C/C=C/CCCCC` (centres undefined), the Potency is 11 µM (active). `C=C1CC[C@@H](Br)C(C)(C)[C@]12CC=C(C)C(=O)C2`: the “activity change, negative = inhibition” value was -15.6%.

With `C=CC(CCCCC)C1C(=O)NC(=O)C1C(=O)C1C(/C=C/C)C=CC2CC(C(=O)O)CC(C)C21` (centres undefined), the Potency is 3.92 µM (active). For `COc1cc(/C=C/C(=O)OC[C@@H](Cc2ccc(O)c(OC)c2)[C@@H](COC(=O)/C=C/c2ccc(O)c(OC)c2)Cc2ccc(O)c(OC)c2)ccc1O`, the Potency is 31.1 µM (active). In the case of `C=C[C@@]1(C)CC[C@@H]([C@H](C)C(=O)/C=C/C(C)(C)O)O1`, the Potency is 55.3 µM (active). As for `O=C1CC2OCC=C3CN4C5CC3C2[C@@H]2N1c1ccccc1[C@]52C[C@@H]4C1=C[C@H]2C3CC4N(CC[C@@]45c4ccccc4N(C1=O)[C@@H]25)C/C3=C/CO` (some centres undefined), the “activity change, negative = inhibition” value was -5.51%. Take `C=C1CC[C@@H](O[C@H]2C[C@@](O)([C@H](C)NC(=O)c3[nH]c(C)c(Cl)c3Cl)[C@H](O)[C@@H](C)O2)[C@@H]2C=C[C@H](C)C(/C(O)=C3/C(=O)[C@H](C(C)C)N([C@@H]4O[C@H](C)[C@H](OC(N)=O)[C@H](OC(C)=O)[C@@H]4OC)C3=O)[C@@H]12` (some centres undefined): the Potency was 15.6 µM (active). Take `CC[C@H](C)[C@H]1NC(=O)[C@@H](NC(=O)C(C)C)[C@@H](C)OC(=O)[C@H](COC(=O)CNC(C)=O)NC(=O)[C@@H]([C@@H](C)O)NC(=O)[C@H](Cc2ccccc2)N(C)C(=O)[C@H](c2ccc(OC)cc2)NC1=O` (Isobutyryl-T[d(aIle)][Phg(4-OMe)][NMeF][d(aThr)]S([Gly-Ac]); ester 1-C): the “activity change, negative = inhibition” value is -2.72%. Consider `C=C(C)CC[C@H](Cc1c(O)cc(O)c2c1O[C@H](c1ccc(O)cc1)CC2=O)C(=C)C`, for which the Potency is 15.6 µM (active). Still for that read-out and setting: the result for `COc1c(O)cc2c(c1O)C(=O)c1c(coc1C)C2=O` reads 9.84 µM (active). Same read-out and setting: the result for `C[C@]12CC[C@]3(C1)[C@H](CC2=O)C[C@@H](OC(=O)c1ccccc1)[C@H]1[C@](C)(C(=O)O)CCC[C@@]13C` reads 19.6 µM (active); that for `Cc1occ2c1C(=O)c1c(cc(O)c(O)c1O)C2=O`, 13.9 µM (active). As for `COc1ccc2[nH]c3c(c2c1)CCN1C[C@H]2C[C@@H](OC(=O)c4cc(OC)c(OC)c(OC)c4)[C@H](OC)[C@@H](OC)[C@H]2C[C@H]31`, the “activity change, negative = inhibition” value was 24%. The same measure, in the same setting: the result for `C=C[C@](Cl)(CBr)CCC=C(C)C` reads 2.55%.

As to `CC(=O)O[C@H]1c2ccccc2-c2c3c(cc4c2[C@@H]1N(C(C)=O)CC4)OCO3`, the Potency is 55.3 µM (active). The same measure, in the same setting: with `C=CC(CCCCC)C1C(=O)NC(=O)C1C(=O)C1C2C(C)CC(C(=O)O)CC2CC1(O)C(=O)/C=C/C` (centres undefined) the figure was 6.21 µM (active); with `O[C@H]1c2ccccc2-c2c3c(cc4c2[C@@H]1NCC4)OCO3`, 49.3 µM (active); with `C[C@]12CCC[C@](C)(C(=O)O)[C@@H]1CC[C@@]1(C)c3cocc3CC[C@H]21`, 15.6 µM (active).

For `COc1cc(C2OCC3C(c4ccc(O)c(OC)c4)OCC23)ccc1O` (centres undefined), the “activity change, negative = inhibition” value is -33.2% [at 33.1 µM]. `COc1cc(O)c(C(=O)[C@@H]2[C@H](CC=C(C)C)C(C)=CC[C@H]2c2ccccc2)c(O)c1`: the Potency is 15.6 µM (active). The same measure, in the same setting: with `C[n+]1cc2cc(C(N)=O)[nH]c3c(=N)c(Cl)c(N)c1c23` the figure was 44 µM (active).

Turning to `COc1cc2c(c(O)c1O)C(=O)c1c(coc1C)C2=O`, the Potency is 3.11 µM (active). Turning to `CCC(=O)N[C@@H](C[C@H](C)C(Cl)(Cl)Cl)C(=O)N1C(=O)C=C(OC)[C@@H]1CC(C)C`, the “activity change, negative = inhibition” value was -48.6%.

On to `O=c1cc(-c2ccc(O)c(O)c2)oc2cc(O[C@@H]3O[C@H](CO)[C@@H](O)[C@H](O)[C@H]3O)cc(O)c12`, for which the Potency was 17.5 µM (active). In the case of `C/C1=C/[C@@H](C)[C@H](O)[C@@H](O)/C=C/CC/C=C/C(=O)O[C@@H]1[C@H](C)C(=O)CCCC1CC(=O)NC(=O)C1`, the “activity change, negative = inhibition” value was -30.6%.

In the case of `CN1CC[C@]2(c3cccc4c3N[C@H]3N(C)CC[C@@]43[C@]34CCN(C)[C@H]3Nc3ccccc34)c3ccccc3N[C@H]12`, the “activity change, negative = inhibition” value is 159%.

Turning to `CC[C@H]1[C@H](C)[C@H](c2cc(OC)c(OC)cc2OC)[C@@H](C)[C@H](c2cc(OC)c(OC)cc2OC)[C@@]12C=C(OC)C(=O)C=C2OC`, the Potency is 27.7 µM (active). Consider `CC(=O)Oc1cc2c(c(OC(C)=O)c1C1CCc3cc(Cl)c(Cl)n31)C(=O)n1c-2cc(Cl)c1Cl` (centres undefined), for which the Potency is 3.92 µM (active).
